# AmpC inh detg – inhibitors of E. coli AmpC beta-lactamase with detergent; Potency, µM (highest dose often 114 µM), for inactives: top-dose activity change, negative = inhibition, most hits filed as inhibitors; 370,000 tested, 0.041% active; AID 485294; AmpC hydrolysis of nitrocefin, absorbance 480 nm, 0.01% Triton;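 also: 0% = no-compound wells and -100% = no-enzyme wells; nearly all actives have a fitted effect of over 25% in size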
# Target sequence (P00811 whole entry, looked up): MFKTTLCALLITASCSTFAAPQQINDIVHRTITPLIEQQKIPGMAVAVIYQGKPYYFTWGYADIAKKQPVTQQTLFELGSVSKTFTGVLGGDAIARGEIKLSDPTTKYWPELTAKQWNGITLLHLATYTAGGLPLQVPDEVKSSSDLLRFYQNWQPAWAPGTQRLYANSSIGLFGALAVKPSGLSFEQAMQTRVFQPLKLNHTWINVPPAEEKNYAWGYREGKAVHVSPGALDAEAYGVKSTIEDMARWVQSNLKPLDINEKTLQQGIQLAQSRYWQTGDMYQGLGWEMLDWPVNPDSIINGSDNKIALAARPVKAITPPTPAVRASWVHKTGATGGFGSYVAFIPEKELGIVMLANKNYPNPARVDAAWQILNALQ
#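 20 mM phosphate pH 7.0 + 0.01% (detergent screen) or 0.0001% Triton X-100; 5.3 nM AmpC reagent; cpd preinc 15 min RT; nitrocefin (800 uM stock) to start; A480 q20 s × 4 min; Activity was normalised to no-enzyme and no-compound control wells.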
# Pf growth 48h – P. falciparum growth inhibition at 48 hours (one generation); 310,000 tested, 5.9% active; AID 504832; P. falciparum luciferase growth in erythrocytes, 48 h; Potency, µM (highest dose often 28.7 µM), without a hit: at the highest dose activity change, negative = inhibition, hits mostly inhibitors; also: % is scaled to controls: 0 for no effect and ±100 for the full control effect
#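 Parasite viability was followed by luminescence of a genomically integrated firefly luciferase. Cultures held 0.1% parasitemia at 2% hematocrit (final), incubated under 5% CO2 at 37 C.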
# SARS PLP yeast – blocks SARS-CoV papain-like protease in a yeast assay. S. cerevisiae expressing SARS-CoV PLpro, growth rescue. Potency, µM (series often up to 32.9 µM), inactives show at the top dose activity, positive = growth rescue, actives largely listed as activators. 330,000 tested, 0.19% active. AID 485353; calls by dose curve; also: 0% is about no effect; nearly all actives have a fitted effect of over 55% in size
# AmpC no deterg – AmpC beta-lactamase inhibition without detergent. P00811. AmpC nitrocefin hydrolysis, absorbance 480 nm, 0.0001% Triton. Potency, µM (doses to about 57.1 µM), for inactives: at the highest dose activity change, negative = inhibition, usual class: inhibitors. 330,000 tested, 0.52% active. AID 485341;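 also: plate controls were no compound for no effect and no enzyme for full effect; nearly all actives have a fitted effect of over 20% in size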
#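 AmpC (5.3 nM in the dispensed reagent) in 20 mM phosphate pH 7.0 with 0.01% (detergent screen) or 0.0001% Triton X-100 was preincubated with compounds for 15 min at room temperature. Nitrocefin was then added from an 800 uM solution, and hydrolysis was followed at 480 nm.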
# Sm TGR inh – inhibitors of Schistosoma mansoni thioredoxin glutathione reductase | Q962Y6 | purified TGR, DTNB reduction, TNB absorbance 405 nm | Potency, µM (doses to about 114 µM), without a hit: top-dose activity change, negative = inhibition, hits mostly inhibitors | 360,000 tested, 3% active; also: % is scaled to controls: 0 for no effect and ±100 for the full control effect; nearly all actives have a fitted effect of over 60% in size
#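 Kinetic colorimetric format: TGR-catalysed, NADPH-driven DTNB reduction monitored via TNB absorbance. Enzyme dispensed at 20 nM; compound exposure 15 min at room temperature before reaction start.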
# Pf growth 96h – P. falciparum growth inhibition at 96 hour, primary screen for plastid delayed-death inhibitors. P. falciparum luciferase reporter growth, 96 h. Potency, µM (series often up to 28.7 µM), without a hit: at the top dose activity change, negative = inhibition, actives largely listed as inhibitors. 320,000 tested, 6.9% active. AID 504834; also: % is scaled to controls: 0 for no effect and ±100 for the full control effect
#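 96 h incubation, 37 C, 5% CO2, of luciferase-reporter P. falciparum-infected RBCs (2% hematocrit, 0.05% parasitemia final) with test compounds; endpoint luminescence.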
# * marks the source's active call; other numbers are inactive results; ? = inconclusive; . = not tested or not shown; [ ] = dose if it differs, or a comment. Rows were chosen to be rich in hits. Some 12% of all compounds tested hit in one or more screens of this group. Unless noted, calls follow the shape of the dose curve; as a rule, active = well fitted curve in the direction sought with a large enough effect; inconclusive = small, poorly fitted or top-dose-only effect, or another doubt; inactive = no such curve, though single readings can be large; an effect the other way counts as inactive or inconclusive. Potency is read from the fitted curve at half-maximal effect.
SMILES,AmpC inh detg,Pf growth 48h,SARS PLP yeast,AmpC no deterg,Sm TGR inh,Pf growth 96h
CCOC(=O)N1CCC(NC(=O)c2ccc3c(c2)N(Cc2ccc(F)cc2)C(=O)c2ccccc2S3(=O)=O)CC1,-13%,.,.,.,-7%,.
COc1ccc(/C(N)=N/OC(=O)c2ccco2)cc1OC,5%,459%,-1%,2%,0%,?
C=CC(COCc1ccccc1)N(C(=O)OC(C)(C)C)S(=O)(=O)c1ccccc1Br (stereo not drawn),3%,?,1%,-6%,-6%,?
COC(=O)c1cc(OC)c(OC)cc1NC(=O)CC1CCCCC1,3%,10µM*,-10%,98%,-1%,19%
O=C(N/N=C/c1ccc(OCc2ccccc2)cc1)c1ccco1,-1%,1.9µM*,-1%,-38%,-10%,3.7µM*
COCCNC(=O)Cn1nc(-c2ccccc2OC)ccc1=O,-8%,10%,-2%,-8%,-3%,66%
Cc1cc(C)cc(NC(=O)Cn2nnc3ccccc3c2=O)c1,3%,14%,1%,0%,4%,24%
COc1nc(-c2ccc(Cl)cc2Cl)nc2ccccc12,-16%,66%,2%,-22%,2%,?
CCC(C)(C)n1nnnc1C(c1ccc(C)cc1)N1CCC(C)CC1 (stereo not drawn),?,10µM*,-3%,30%,0%,145%
O=C(OCC(=O)N1CCN(c2ccccc2)CC1)c1cnc(Cl)c(Cl)c1,3%,-6%,-10%,15%,-4%,4%
Cc1ccc(S(=O)(=O)N2CCC(C(=O)Nc3ccc(S(=O)(=O)N4CCCC4)cc3)CC2)cc1C,-23%,12µM*,-2%,-24%,2%,?
COc1ccc(N2C(=O)CC(Sc3n[nH]c(-c4cccc(C)c4)n3)C2=O)cc1 (stereo not drawn),-1%,?,-4%,-27%,0.32µM*,?
Cc1ccc(NC(=O)CCNC(=O)c2ccccc2Cl)cc1S(=O)(=O)N1CCCCCC1,7%,?,15%,7%,-19%,?
Cc1ccc(S(=O)(=O)NC(=O)NC(C)c2ccc(F)cc2)cc1 (stereo not drawn),0%,12%,9%,-17%,-1%,48%
O=C(Nc1cccc(O)c1)c1c(O)c2ccccc2[nH]c1=O,1%,14%,3%,-21%,7%,-13%
CCN(c1ccccc1)S(=O)(=O)c1ccc(NC(=S)NC(=O)c2cccs2)cc1,1%,?,4%,14µM*,?,?
CC1(C)Cc2c(c(-c3ccco3)nc3sc4c(NCC5CCCO5)ncnc4c23)CO1 (stereo not drawn),0%,-2%,23%,1%,79µM*,?
CCCC(O)(c1ccc(Cl)cc1)C(CN1CCOCC1)c1ccc(Cl)cc1 (stereo not drawn),-2%,1.9µM*,-1%,147%,-4%,28%
O=C(O)c1ccc(NC2=C/C(=N/S(=O)(=O)c3ccccc3)c3ccccc3C2=O)cc1,4%,?,-21%,-37%,20µM*,-22%
COc1cc(NC(=O)CC(C)S(=O)(=O)c2cc3c4c(c2)CCN4C(=O)CC3)cc(OC)c1 (stereo not drawn),1%,.,.,.,3%,.
COc1cccc(CNC(=O)Cn2ncc3c(=O)oc4ccccc4c32)c1,2%,14%,2%,-7%,-1%,11%
CN1C[C@@H]2C(c3ccc(Cl)nc3)C3(c4cccnc4)CC2(C3)[C@H]1c1ccccc1 (stereo partly drawn),1%,10µM*,2%,22%,?,10µM*
CC(/C=C/c1ccco1)=N/NC(=O)c1ccccc1Cl,4%,21%,4%,-10%,22µM*,0%
COc1cc(C(=O)Nc2nc3ccccc3[nH]2)cc(OC)c1OC,-4%,?,9%,-30%,-1%,9.3µM*
O=C(c1ccc(Nc2nc3ccccc3n3nnnc23)cc1)N1CCN(c2ccc(F)cc2)CC1,-10%,.,.,.,4%,.
SMILES,AmpC inh detg,Pf growth 48h,SARS PLP yeast,AmpC no deterg,Sm TGR inh,Pf growth 96h
O=C(Nc1ccc(N2CCCC2)c(Cl)c1)c1cccnc1,?,?,-9%,84%,50µM*,?
COc1ccc(-c2cc(C(=O)N3CCN(c4ccccc4O)CC3)c3ccccc3n2)cc1OC,0%,2.1µM*,-10%,146%,-9%,2.6µM*
CCOC(=O)c1c(C)n(-c2ccc(F)cc2)c2ccc(O)cc12,-3%,2.6µM*,1%,-25%,-6%,6%
CCOC(=O)N1CCC(NC(=O)c2cnn(-c3ccc(C)cc3)c2C2CCN(C(=O)OC(C)(C)C)CC2)CC1,4%,.,.,.,?,.
Cc1cccc(-c2nc3ccccc3n2Cc2ccccc2)c1,23%,.,.,.,1%,.
CC(C)S(=O)(=O)N1CCN(c2ccnc3cc(Cl)ccc23)CC1,2%,5.2µM*,-1%,33%,-14%,9.3µM*
COc1cc(C(=O)NCc2cc3ccccc3n2C)cc(OC)c1OC,-10%,9%,0%,16%,-10%,33%
COc1ccc2ccccc2c1C1CC(=O)N2CN(C)CSC2=C1C#N (stereo not drawn),-13%,0%,9%,-49%,10µM*,2%
CC(C)(C)CN1CCN(CCCc2ccccc2)C(CCO)C1 (stereo not drawn),?,?,2%,-2%,-27%,?
CCOC(=O)c1sc(NC(=O)C(OC(C)=O)c2ccccc2)nc1C (stereo not drawn),3%,-24%,-15%,6%,5%,10µM*
O=C1c2ccccc2C(Nc2cccnc2)N1Cc1ccccc1 (stereo not drawn),?,.,2%,-6%,-11%,10µM*
O=C(Nc1ccc(Br)cc1F)c1cc(S(=O)(=O)NC2CCCC2)ccc1F,-8%,.,.,.,21%,.
O=C(NC1CCCC1)C(c1ccc(F)cc1)N(C(=O)Cc1cccs1)c1ccc2c(c1)OCCO2 (stereo not drawn),-16%,8%,6%,-17%,-19%,11%
Cc1[nH]c2ccc(OC(F)(F)F)cc2c1CCNCc1cccc([N+](=O)[O-])c1,2%,1.5µM*,-4%,16%,-13%,156%
O=c1c2ccccc2ncn1-c1ccc([N+](=O)[O-])c(C(F)(F)F)c1,-12%,35%,2%,-25%,-1%,17%
Cc1nc2ccccc2c(=O)n1NC(=O)c1ccc([N+](=O)[O-])cc1,3%,18%,1%,-22%,5%,-28%
O=C(c1[nH]ncc1-c1ccccc1)C1CO1 (stereo not drawn),-6%,?,0%,-17%,?,?
O=C(N/C(=C\c1cccs1)C(=O)N1CCCCCC1)c1ccccc1,1%,?,6%,-10%,11%,9.3µM*
O=C1NC(Cc2ccccc2)c2nc3ccc(F)cc3c(=O)n2-c2cc(Cl)ccc21 (stereo not drawn),.,.,0%,-32%,.,.
O=C(Nc1ccccc1N1CCN(C(=O)c2ccc(Cl)cc2)CC1)c1ccc([N+](=O)[O-])o1,?,6.6µM*,-20%,-2%,-24%,-16%
